A selection: hits, their analogues and other compounds. The true share with any hit is near 3.4%.
FBW7 act – human FBW7 E3 ligase activation, primary screen | Q969H0 | AlphaScreen FBW7–phospho-cyclin E peptide binding, activator screen | normalized activity (activation), % at 26.1 µM | hit rate 0.13% among 650,000; in the data active = normalized activity above about 1.9%;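 also: purified mutant Fbw7 with reduced substrate affinity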
GPR151 activ – human GPR151 activation | Q8TDV0 | PathHunter beta-arrestin GPR151 cells, luminescence | activation, % at 11.2 µM | hit rate 1% among 650,000 | AID 1508602; in the data active = activation above about 4.9%
Target sequence (Q8TDV0 whole entry, looked up): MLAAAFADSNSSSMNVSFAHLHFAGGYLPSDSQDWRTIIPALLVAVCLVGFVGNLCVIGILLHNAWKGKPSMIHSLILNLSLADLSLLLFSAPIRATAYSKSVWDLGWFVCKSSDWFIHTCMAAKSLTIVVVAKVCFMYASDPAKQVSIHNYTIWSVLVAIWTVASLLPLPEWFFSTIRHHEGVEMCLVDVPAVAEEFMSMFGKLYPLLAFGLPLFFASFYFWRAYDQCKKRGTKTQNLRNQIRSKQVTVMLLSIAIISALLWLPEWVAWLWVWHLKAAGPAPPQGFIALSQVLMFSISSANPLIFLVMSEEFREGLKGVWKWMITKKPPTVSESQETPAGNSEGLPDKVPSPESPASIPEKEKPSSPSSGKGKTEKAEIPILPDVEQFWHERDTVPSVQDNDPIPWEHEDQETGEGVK
MITF primary – human MITF inhibition, primary screen; hit rate 0.91% among 650,000; AID 1259374; inhibition, % at 2.6 µM; AlphaScreen MITF homodimerization, bead proximity signal; in the data active = inhibition above about 50%
TEAD-YAP inh – TEAD-YAP interaction inhibition. HEK-TIYL cells, TEAD-Gal4/YAP UAS-luciferase luminescence. inhibition, % at 9.12 µM. hit rate 1.4% among 640,000. AID 1259422; in the data active = inhibition above about 32%
MITF confirm – human MITF inhibition, confirmation. shares compounds with MITF primary. AlphaScreen MITF homodimerization, biotin/His-MITF beads. inhibition, % at 2.6 µM. hit rate 16% among 4,700. AID 1259372;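 active = inhibition above a cutoff derived from the DMSO control wells, cut at about 28% in these data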;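 also: inhibitors lower the bead chemiluminescence by keeping MITF from dimerizing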
AlphaScreen DR – counter-screen: compounds optically interfering with AlphaScreen. shares compounds with MITF primary. AlphaScreen optical interference counterscreen, cell-free. IC50, µM. hit rate 6% among 480. AID 1259373; call rule not given here
AlphaScreen intf2 – counter-screen: compounds optically interfering with AlphaScreen; shares compounds with MITF primary; LysRS AlphaScreen counterscreen, signal interference, triplicate; inhibition, % at 2.6 µM; hit rate 7.6% among 4,700; AID 1259376;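 active = inhibition above a cutoff derived from the DMSO control wells, cut at about 30% in these data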
GPR151 conf act – confirmation of human GPR151 activators | shares compounds with GPR151 activ | GPR151 PathHunter beta-arrestin cells, luminescence, 90 min; % of EA-reagent control over plate median | activation, % at 11.2 µM | 6,700 tested, under 10 active | AID 1508609;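 active = mean percent activation across replicates above the confirmation screen cutoff of 4.91%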
GPR119 counter – activates human GPR119 in a GPR151 counter-screen; shares compounds with GPR151 activ; GPR119 PathHunter beta-arrestin cells, luminescence, 90 min; 0 = compound-well median, 100 = enzyme-acceptor control; activation, % at 11.2 µM; hit rate 0.3% among 6,700;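 active = mean percent activation in the counterscreen above 29.09%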;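 also: counterscreen on off-target GPR119 to flag nonselective hits from the GPR151 activator screen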
Hits are given with their value; 0 = inactive; - = no result shown; ! = not confirmed by another sample.

SMILES	FBW7 act	GPR151 activ	MITF primary	TEAD-YAP inh	MITF confirm	AlphaScreen intf2	others
O=C1CC(c2ccc(F)cc2)CN1 (centres undefined)	0	0	0	0	-	-
CCN1CCN(Cc2ccc(F)c(Br)c2)CC1	0	0	0	0	-	-
CC1(C)C(C(=O)N2CCC[C@@H]3CN(Cc4ccsc4)CC[C@H]32)C1(C)C	0	0	0	0	-	-
CCN1CCN(Cc2ccc(Cl)c(Cl)c2)CC1	0	0	0	0	-	-
CN1C(=O)NC(=O)/C(=C\c2cn(Cc3ccccc3Cl)c3ccccc23)C1=O	0	0	0	0	-	-
COc1cc(OC)c(OC)cc1CN1CCN(C(=O)COc2ccccc2)CC1	0	0	53.9	0	0	0
O=C(CN1CCOCC1)c1cccc2ccccc12	0	0	56.4	0	0	0
O=C(CN1CCN(C(=O)COc2ccccc2F)CC1)c1cccs1	0	0	50.6	0	0	0
C=C(C)[C@@H]1C2C(=O)O[C@H]1[C@H]1OC(=O)[C@@]34OC3C[C@]2(O)[C@@]14C (some centres undefined)	0	7.9!	0	0	-	-	GPR151 conf act=0;GPR119 counter=0
O=C1NC(=O)N(c2ccc(Br)cc2)C(=O)/C1=C/c1ccc(O)cc1	0	0	0	0	-	-
O=C(O)c1cccc(Nc2cnn(C34CC5CC(CC(C5)C3C(=O)O)C4)c(=O)c2Cl)c1 (centres undefined)	0	0	0	0	-	-
O=[N+]([O-])c1ccc(Br)c2c1no[n+]2[O-]	0	0	74	0	73	0	AlphaScreen DR=0
CCN1CCN(Cc2ccccc2OC)CC1	0	0	0	0	-	-
COc1ccccc1CN1CCN(Cc2ccc(C)cc2)CC1	0	0	76.3	0	0	0
O=C(Cn1ncn2cccc2c1=O)N1CCC2(CC1)OCCO2	0	0	0	0	-	-
OC(Nc1nc2ccccc2s1)C(Cl)(Cl)Cl (centres undefined)	0	0	0	0	-	-
COc1ccc(O)c(CN2CCN(Cc3ccccc3Br)CC2)c1	0	0	0	0	-	-
O=C1CN=C(c2ccccc2)c2oc3ccc(Br)cc3c2N1	0	0	0	0	-	-
OCCN1CCN(Cc2ccc(F)c(Br)c2)CC1	0	0	72.7	0	0	0
OCCN1CCN(Cc2cccc(Cl)c2)CC1	0	0	83	0	0	0
COc1cc(CN2CCN(C(C)C)CC2)cc(OC)c1O	0	0	71.5	0	0	0
CCN1CCN(Cc2c(C)noc2C)CC1	0	0	83	0	0	0
COc1ccc(C2C(C#N)=C(N)Oc3c2c(=O)oc2ccccc32)cc1O (centres undefined)	0	0	0	0	-	-
CN1CCN(Cc2ccccc2Cl)CC1	0	0	64.1	0	0	0
CN(C)[C@@H]1C(=O)C(C(N)=O)=C(O)[C@@]2(O)C(=O)C3=C(O)c4c(O)cccc4[C@@](C)(O)[C@H]3C[C@@H]12	0	0	0	0	-	-
SMILES	FBW7 act	GPR151 activ	MITF primary	TEAD-YAP inh	MITF confirm	AlphaScreen intf2	others
O=c1c2ccccc2nc(/C=C\c2cccc(Br)c2)n1-c1ccc(Br)cc1	0	0	0	0	-	-
Cc1cccc(CN2CCN(Cc3ccc(Cl)cc3)CC2)c1	0	0	59.3	0	0	0
CCOC(=O)C1C2NC(=S)N(c3ccccc3)C1(C)Oc1cc(OC)ccc12 (centres undefined)	0	0	52.5	0	47.1	0	AlphaScreen DR=0
CCOC(=O)c1ccc(NC(=O)CCc2nc(C3=CCN(C)CC3)no2)cc1	3.4	0	62	0	69	38
CCN1CCN(C(=O)COc2ccc(Cl)c(C)c2)CC1	0	0	0	0	-	-
COc1cccc(/C=C/c2nc3ccccc3c(=O)n2-c2ccc(C)cc2)c1	0	0	0	0	-	-
O=c1oc2ccccc2c(O)c1C(c1cc(Cl)ccc1O)c1c(O)c2ccccc2oc1=O	0	0	0	0	-	-
O=c1c2ccccc2nc(/C=C/c2ccccc2)n1-c1ccccc1	0	0	0	0	-	-
O=[N+]([O-])c1c(Cl)cc(Cl)c2nonc12	0	0	0	0	-	-
CCc1ccc(CN2CCN(Cc3ccccc3OC)CC2)cc1	0	0	72.5	0	0	0
Cc1nn(CC(=O)N2CCC3(CC2)OCCO3)c(=O)c2cc3sccc3n12	0	0	65	0	0	0
CCOC(=O)C1C2NC(=S)N(c3cccc(Cl)c3)C1(C)Oc1c(OC)cccc12 (centres undefined)	0	0	51.7	0	34.2	0	AlphaScreen DR=0
CCC(CC)N1CCN(Cc2cc(OC)c(OC)c(OC)c2)CC1	0	0	57.1	0	0	0
Clc1ccc(CN2CCN(Cc3ccccc3Cl)CC2)cc1	0	0	78.5	0	0	0
CCC(C)N1CCN(Cc2ccc(OC)cc2)CC1 (centres undefined)	0	0	69	0	0	0
Clc1cccc(CN2CCN(Cc3ccccc3Br)CC2)c1	0	0	77.4	0	0	0
CC1(C)C(C(=O)Nc2cccc3ccccc23)C1(C)C	0	0	0	0	-	-
COc1cccc(CN2CCN(Cc3ccccc3Cl)CC2)c1	0	0	85.7	0	0	0
CC(=O)Cn1nc([N+](=O)[O-])nc1-c1n[nH]c([N+](=O)[O-])n1	0	0	0	0	-	-
O=C(COc1ccc(Br)cc1)N1CCN(Cc2ccccc2)CC1	0	0	0	0	-	-
O=C(Nc1ccc(F)cc1)Nc1ccc([N+](=O)[O-])c(C(F)(F)F)c1	0	0	0	0	-	-
COc1cc(CN2CCN(c3ccccc3)CC2)cc(OC)c1O	0	0	0	0	-	-
CC(C)N1CCN(Cc2ccccc2C(F)(F)F)CC1	0	0	60.9	0	0	0
CCOc1ccc(CN2CCN(Cc3cccc(C)c3)CC2)cc1	0	0	54	0	0	0
CCN1CCN(Cc2cccc(Cl)c2)CC1	0	0	0	0	-	-
SMILES	FBW7 act	GPR151 activ	MITF primary	TEAD-YAP inh	MITF confirm	AlphaScreen intf2	others
N#Cc1ccc(NC(=O)CSc2n[nH]c(-c3cccs3)n2)cc1Cl	0	11	0	0	-	-	GPR151 conf act=0;GPR119 counter=0
C/C(=N\N/C(N)=N/[N+](=O)[O-])c1ccccc1	0	0	0	0	-	-
COc1cc(C=C(C#N)C#N)cc(O)c1O	0	0	0	0	-	-
CC(C)CCCN1CCC(N2C[C@H]3C[C@@H](C2)c2cccc(=O)n2C3)CCC1=O (some centres undefined)	0	0	0	0	-	-
O=C(COc1ccc(Cl)cc1)N1CCN(Cc2cccc(F)c2)CC1	0	0	68	0	0	0
CCOc1cccc(N2C(=O)CC(=O)NC2=S)c1	0	0	0	0	-	-
COc1ccc(CCNCc2cccnc2)cc1OC	0	0	69.8	0	0	0
Clc1ccccc1C1C=C(c2cccnc2)Nc2nnnn21 (centres undefined)	0	0	0	0	-	-

Source: PubChem (The Scripps Research Institute Molecular Screening Center)
